We go through 15 compounds from PubChem BioAssay.

One test deals with Albumin (Bos taurus) (UniProt P02769). As to the kind of experiment: compounds binding labelled BSA control protein – biochemical, small-molecule microarray, Alexa647 label, 635/667 nm fluorescence, artefact control for SMM control protein annotation, profiling panel (AID 1118).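 Note: score merges 667 nm emission intensity and signal-to-noise per printed compound spot.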 Particulars: BSA-A647 binding, fluorescence 635 nm, higher = more signal.
Test [1] can be described thus: probe aXIP binding to arrayed compounds – biochemical, NeuroSMM set, 635/667 nm fluorescence, primary screen (AID 1119).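 Note: probe is the protein aXip251-270 applied at 1 µg/mL to compound-printed slides; binding of probe to printed compounds measured as 667 nm fluorescence plus signal to noise.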 The conditions noted are these: small-molecule microarray, higher = more signal, called active from +8 up or from −8 down.
Test [2] is described as follows: probe aNOTCH3 binding on compound microarray – biochemical, small-molecule microarray, 635/667 nm fluorescence, primary screen (AID 1120).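 Note: probe is a biotin-tagged antibody raised against NOTCH3 rather than NOTCH3 protein; score merges spot fluorescence near 667 nm with spot signal to noise.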 The conditions noted are these: higher = more signal.
A short description of test [3]: probe aNOTCH2 binding on compound microarray – biochemical, small-molecule microarray, 635/667 nm fluorescence, primary screen (AID 1121).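 Note: score merges feature fluorescence read at 667 nm with its signal to noise.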 Particulars: higher = more signal.
The target in test [4] is Carbonic anhydrase 2 (Homo sapiens) (UniProt P00918). Put plainly: compounds binding carbonic anhydrase 2 – biochemical, small-molecule microarray, Alexa647-labelled CAII, profiling panel (AID 1122). The conditions noted are these: CAII-A647 binding fluorescence, higher = more signal.
Test [5] can be described thus: COS7 lysate on small-molecule microarray, probe aHis, 635 nm (AID 1123).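 Note: z-score combines 667nm fluorescence intensity with signal-to-noise per printed compound spot.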 Particulars: COS7 cell lysate, fluorescence, higher = more signal.
Test [6] can be described thus: probe aLAP1 signal on lysate-treated microarray – cell lysate, small-molecule microarray, COS7 lysate, primary screen (AID 1124).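 Note: lysate comes from COS7 cells expressing LAP1 and is applied at 0.3 µg/mL; score merges spot fluorescence near 667 nm with signal-to-noise over triplicate slides.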 Particulars: probe aLAP1, fluorescence, higher = more signal.
Another test relates to Sam68 (KHDRBS1). Put plainly: compounds binding KHDRBS1 protein – biochemical, small-molecule microarray, 635 nm fluorescence, primary screen (AID 1125).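 Note: score merges 667 nm channel intensity with signal to noise over triplicate slides.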 The conditions noted are these: higher = more signal.
The test system of test [7] is Chordin-like protein 2 (CHRDL2). As to the kind of experiment: compounds binding chordin-like 2 – biochemical, small-molecule microarray, 635 nm fluorescence, primary screen (AID 1126).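 Note: printed compound slides probed with Chrdl2 protein at 4 µg/mL for 1 h at 4 C; score merges 667 nm emission intensity with signal to noise over three replicate slides.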 The conditions noted are these: fluorescence 635 nm, higher = more signal.
Test [8] deals with Concanavalin-A (Canavalia ensiformis) (UniProt P02866). Put plainly: compounds binding concanavalin A lectin – biochemical, small-molecule microarray, Alexa647 label, 635 nm, artefact control for SMM control protein annotation, primary screen (AID 1127).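 Note: z combines 667 nm emission intensity with signal-to-noise across three replicate slides.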 Particulars: ConA-A647 binding fluorescence, higher = more signal.

Active and inactive are the calls of the source.

Sequence of Concanavalin-A (Canavalia ensiformis) (P02866 whole entry, looked up): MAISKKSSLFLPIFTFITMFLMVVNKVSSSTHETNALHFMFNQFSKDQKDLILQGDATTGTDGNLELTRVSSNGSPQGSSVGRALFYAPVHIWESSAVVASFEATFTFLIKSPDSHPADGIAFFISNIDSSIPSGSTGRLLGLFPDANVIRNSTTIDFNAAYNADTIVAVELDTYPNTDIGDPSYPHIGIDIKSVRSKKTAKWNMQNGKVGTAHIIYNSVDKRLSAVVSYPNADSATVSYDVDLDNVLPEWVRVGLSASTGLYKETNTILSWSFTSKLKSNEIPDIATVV
Sequence of Albumin (Bos taurus) (P02769 whole entry, looked up): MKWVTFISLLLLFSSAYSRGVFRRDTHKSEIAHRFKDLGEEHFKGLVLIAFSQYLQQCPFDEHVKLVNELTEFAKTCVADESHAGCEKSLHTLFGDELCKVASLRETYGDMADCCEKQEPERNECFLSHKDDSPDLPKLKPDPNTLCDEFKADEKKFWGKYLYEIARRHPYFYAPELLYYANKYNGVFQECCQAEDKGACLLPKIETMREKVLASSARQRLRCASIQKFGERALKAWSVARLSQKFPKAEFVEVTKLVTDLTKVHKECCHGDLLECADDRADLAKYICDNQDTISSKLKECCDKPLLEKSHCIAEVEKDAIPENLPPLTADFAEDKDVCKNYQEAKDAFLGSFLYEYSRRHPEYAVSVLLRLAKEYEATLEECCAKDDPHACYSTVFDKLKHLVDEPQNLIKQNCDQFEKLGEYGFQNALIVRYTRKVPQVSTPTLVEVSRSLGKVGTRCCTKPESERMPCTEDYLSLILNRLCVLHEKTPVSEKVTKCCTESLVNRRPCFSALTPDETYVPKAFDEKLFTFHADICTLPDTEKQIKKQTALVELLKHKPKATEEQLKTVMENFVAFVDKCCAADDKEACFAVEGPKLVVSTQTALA

On to `CC(CO)N1C(=O)[C@@H]2[C@H]3C(=O)OCC=C[C@H]3OC23C=CCN(CCN2CCOCC2)C(=O)[C@@H]13` (stereo not given in full), for which the composite z-score in the test with Albumin (Bos taurus) was 0.138; in test [2], -0.152; in test [3] it was -0.117; in [4] it was 0.302; in test [5] it was -1.05; in [6] it was -0.586. The composite z-score in the test with Sam68 (KHDRBS1) was -0.0161; in test [7] it was -0.235; in test [8], -0.22. Also, the composite Z-score in test [1] was -0.0888 (inactive).

`Cc1cc(C)cc(N2C(=O)CSC2c2cccc([N+](=O)[O-])c2)c1` (stereo not given): the composite z-score in the test with Albumin (Bos taurus) is 0.892; in test [2], -0.0023; in test [3], -0.124; in [4], 0.621; in [5], 1.94; in [6], 0.798. In addition, the results for the composite z-score (in the test with Sam68 (KHDRBS1); in test [7]; in [8]) were 1.3, 0.052 and 1.19, respectively. Further, the composite Z-score in [1] was 0.027 (inactive).

On to `CCOC(=O)[C@H]1[C@@H]2C(=O)N3CCC[C@H]3[C@H](O[Si](C(C)C)(C(C)C)C(C)C)[C@H]2C=C2CCN(S(=O)(=O)c3ccc(C)cc3)C[C@H]21`, for which the composite z-score with Albumin (Bos taurus) was 0.603; in [2], 0.0208; in test [3], -0.112; in test [4] it was 0.481; in test [5], 1.15; in test [6] it was 0.171. Besides, the composite z-score in the test on Sam68 (KHDRBS1) was determined as 1.3; in test [7] it was 0.484; in test [8], 1.12. The composite Z-score in [1] is 0.156 (inactive).

Turning to `C=CC1c2cc(O)c(OC)cc2CCN1Cc1cc2c(cc1Br)OCO2` (stereo not given), the composite z-score with Albumin (Bos taurus) is -0.956; in test [2], -0.0152; in [3] it was -0.0891; in test [4] it was 0.823; in [5], 1.99; in [6] it was 1.25. The composite z-score stood at 0.342 in the test with Sam68 (KHDRBS1), 0.775 in [7] and 0.142 in test [8]. For the same compound, the composite Z-score in test [1] was 0.577 (inactive).

With `Cc1ccc(S[C@]2(C(=O)O)CC(=O)N(Cc3ccccc3Cl)[C@@H]2c2ccc(CO)cc2I)cc1`, the composite z-score in the test with Albumin (Bos taurus) was 0.0877; in test [2], -0.515; in test [3], -0.269; in [4], 0.31; in test [5] it was 0.546; in [6] it was -0.635. The composite z-score in the test on Sam68 (KHDRBS1) was 0.409; in test [7], -0.0996; in [8], -0.1. Besides, the composite Z-score in [1] was -0.648 (inactive).

In the case of `CC(C)C[C@@H]1NC(=O)[C@@H]2C[C@H](C(=O)NCCCCCN)[C@H](c3ccc(O)cc3)N2C1=O`, the composite z-score with Albumin (Bos taurus) is 0.85; in test [2], -0.169; in [3] it was -0.102; in test [4], 0.577; in [5] it was 1.48; in test [6], 0.17. The composite z-score is 1.33 in the test on Sam68 (KHDRBS1), 0.25 in test [7] and 1.17 in [8]. For the same compound, the composite Z-score in test [1] is -0.285 (inactive).

With `CO[C@]12C=C(Br)[C@@H](C[C@@H]1c1cccc(C)c1)[C@@]1(CO1)C2=O`, the composite z-score with Albumin (Bos taurus) was 0.223; in test [2] it was -0.0311; in test [3] it was -0.132; in test [4], 0.354; in test [5], 0.288; in test [6] it was -0.071. The figures for the composite z-score (with Sam68 (KHDRBS1); in test [7]; in [8]) were 0.189, 0.306 and 0.123, respectively. In addition, the composite Z-score in [1] is 0.379 (inactive).

`CC(=O)NCCCC[C@@H]1NC(=O)[C@@H]2C[C@H](C(=O)NCCCC[N+](C)(C)C)[C@H](c3ccc(O)cc3)N2C1=O`: the composite z-score in the test with Albumin (Bos taurus) was -0.763; in [2], 0.271; in [3] it was -0.0467; in test [4] it was 0.514; in [5], 1.18; in test [6] it was -0.111. Moreover, the results for the composite z-score (in the test on Sam68 (KHDRBS1); in [7]; in [8]) were 1.29, 1.35 and 1.16, respectively. Further, in test [1], the composite Z-score is 0.0463 (inactive).

On to `COc1cc2c(cc1O)C(C)N(Cc1ccc([N+](=O)[O-])o1)CC2` (stereo not given), for which the composite z-score was 0.831 with Albumin (Bos taurus); 0.348 in test [2]; 0.0746 in test [3]; 0.512 in [4]; 0.68 in [5]; 1.57 in test [6]. For the same compound, the composite z-score in the test on Sam68 (KHDRBS1) is 1.33; in test [7], -0.622; in test [8], 1.17. The composite Z-score in test [1] was 0.0948 (inactive).

For `O=C1O[C@H](c2ccccc2)[C@H](c2ccccc2)N2[C@H]1[C@@H](C(=O)Nc1nc3ccccc3s1)[C@]1(C(=O)Nc3ccc(C#CCCO)cc31)[C@H]2c1ccc(O)cc1`, the composite z-score is 0.497 with Albumin (Bos taurus); 0.199 in test [2]; -0.156 in test [3]; 0.5 in test [4]; 1.75 in [5]; 0.278 in test [6]. Further, the composite z-score with Sam68 (KHDRBS1) amounted to 1.02; in test [7], 0.172; in [8] it was 1.16. In addition, in test [1], the composite Z-score was -0.0959 (inactive).

As to `CC1=C[C@@]2(CO)C(=O)[C@]3(CO3)[C@@H]1[C@H]1[C@]2(C)C=C(CO)C(=O)[C@]12CO2`, the composite z-score is -0.123 with Albumin (Bos taurus); 0.112 in test [2]; -0.0795 in [3]; 0.497 in [4]; -0.255 in test [5]; -0.274 in [6]. The composite z-score in the test with Sam68 (KHDRBS1) worked out at 0.369; in test [7], 0.397; in test [8], 0.301. For the same compound, the composite Z-score in [1] is 0.817 (inactive).

Regarding `[N-]=[N+]=NCc1ccccc1[C@H]1OC(c2ccc(OCCCO)cc2)=N[C@@]1(CCS(=O)(=O)c1ccccc1)C(=O)NCC(O)CO` (stereo not given in full), the composite z-score came out at 0.567 in the test with Albumin (Bos taurus); 0.11 in test [2]; 0.0697 in test [3]; 0.736 in [4]; 3.48 in [5]; 1.04 in [6]. In addition, the composite z-score in the test with Sam68 (KHDRBS1) was 1.06; in test [7], -0.0485; in test [8] it was 0.939. In addition, in [1], the composite Z-score is 0.652 (inactive).

For the compound `CN(C)C(=O)C1N=C(c2ccc(OCCCO)cc2)N(c2ccccc2)O1` (stereo not given), the composite z-score with Albumin (Bos taurus) worked out at 0.0877; in [2] it was 0.147; in test [3] it was 0.0674; in test [4], 0.846; in [5] it was 1.15; in test [6] it was 0.502. The composite z-score in the test on Sam68 (KHDRBS1) is 1.32; in [7], 0.267; in test [8] it was 0.988. Besides, the composite Z-score in [1] is 0.794 (inactive).

With `C[C@H]1NC(=O)[C@@]23C(=O)N[C@@H](Cc4ccccc4)C2[C@H](C)[C@@]2(C)O[C@H]2C3/C=C/C/C=C\CNC(=O)[C@H](Cc2ccccc2)NC1=O` (stereo not given in full), the composite z-score is -0.474 in the test with Albumin (Bos taurus); -0.145 in [2]; -0.127 in test [3]; 0.281 in test [4]; 0.205 in [5]; 0.0898 in test [6]. Further, the values for the composite z-score (in the test on Sam68 (KHDRBS1); in test [7]; in [8]) were 0.127, 0.636 and 0.501, respectively. Besides, the composite Z-score in test [1] is -0.721 (inactive).

As to `C=CCN1Cc2ccccc2[C@H]2OC(c3ccc(OCCCO)cc3)=N[C@@]2(CC=C)C1=O`, the composite z-score was -0.405 in the test with Albumin (Bos taurus); 0.133 in test [2]; 0.007 in test [3]; 0.418 in test [4]; 2.78 in [5]; 0.373 in test [6]. For the same compound, the composite z-score in the test on Sam68 (KHDRBS1) was determined as 1.31; in test [7], 1.39; in test [8], 0.85. In addition, the composite Z-score in test [1] was 0.911 (inactive).
